The structures appear in SMILES notation. Among all 55,000 compounds or so, about 340 (0.62%) were called active. About 3% were inconclusive and are not listed. This is one part of a sample in which actives are shown more often than they occur. Values without a mark were called inactive. Calls follow the shape of the dose curve; as a rule, active = well fitted cell-killing curve with a large enough effect; inconclusive = small, poorly fitted or top-dose-only effect; inactive = no such curve, though single readings can be large or run the other way.
Potency is read from the fitted curve at half-maximal effect.

This assay is described as follows: qHTS Screen for Compounds that Selectively Target Cancer Cells with p53 Mutations: Cytotoxicity of p53 Null Cells at the Permissive Temperature. Also: nearly all actives have a fitted effect of over 55% in size.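 As to activity change, negative = cytotoxicity: 0% = DMSO only and -100% = full killing by 100 µM tamoxifen.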 As to conditions: H1299-neo p53 null cells, ATP luminescence, 24 h, 32C; series mostly up to 46.1 µM; activity change, negative = cytotoxicity: at the top concentration. The text has this: NIH Chemical Genomics Center [NCGC] NIH Molecular Libraries Screening Centers Network [MLSCN] MLSCN Grant: 1 X01 MH079844-01 Assay Submitter (PI): Dr. SUN, YI, University of Michigan NCGC Assay Overview: Synthetic Lethal Screen for Compounds to Kill Cancer Cells with p53 Mutation. Tumor suppressor gene p53 serves as a major cellular barrier against tumorigenesis. […] The goal of this screening is to identify small molecule probes that selectively kill cancer cells with mutations in p53. This screening was carried out using two lines of H1299 lung cancer cells. The H1299-p53 A138V line express a temperature sensitive p53 mutant (p53ts) in which the mutant p53 protein (A138V) is in the mutant confirmation when grown at 39C (the nonpermissive temperature) and in the wild type conformation when grown at 32C (the permissive temperature). A H1299-neo line (p53 null) grown at both 39C and 32C were used as counter-screens to filter out false positive associated with temperature shifting. The small molecular compounds that selectively target mutant p53-containing cancer cells were selected as candidate probes for further study. A cytotoxicity assay based on the measurement of ATP contents in cells was used in this screen. Concentration-responses of all the compounds in the library collection were determined in qHTS using the cell lines and temperature conditions as above.
NCGC Assay Protocol Summary: Both the H1299-p53A138V and H1299-neo cell lines were provided by Dr.Yi Sun, a PI at the University Michigan. The cells were maintained and cultured at 37C. The resuspended frozen cells were used to plate the cells in the 1536-well assay plates at a density of 600 cells per well in 5 ul medium. The assay plates with the cells were incubated at 37C for 16 to 30 hours before the experiments. The library compounds in DMSO solution were added to the cells in assay plates and incubated 24 hours at 39C (for mutant p53 conformation) or 32C (for normal p53 conformation as control). An ATP_lite assay kit (PerkinElmer) was used to determine the cell viability. Tomaxifen (100uM) was used as the positive control for cell killing. Data were normalized to the controls for basal activity (DMSO only) and 100% killing (100uM tamoxifen). AC50 values were determined from concentration-response data modeled with the standard Hill equation. P53 assay protocol: 1. Reagent; 5 uL H1299-p53A138V or H1299-neo cell cells/well 2. Time; overnight; 37C incubation 3. Compounds; 23 nL; 5.9 nM to 46 uM 4. Controls; 23 nL; Tamoxifen 100 uM 5. Time; 24 hr; 32C incubation 6. Reagent; 3 uL; ATP_Lite reagent 7. Time; 20 min; Room Temperature 8. Detection; Luminescence; Viewlux plate reader Keywords: p53, synthetic lethal, cancer, cell viability, cytotoxicity, H1299 cell line, luminescence, MLSMR, MLSCN, NIH Roadmap, qHTS, NCGC
Turning to `Cc1ccc(NC(=O)c2cn3c4c(ccc(Cl)c4c2=O)OC(C)C3)cc1C` (centres undefined), the “activity change, negative = cytotoxicity” value is -6.91%.

As for `COC(=O)c1cc2occc2n1Cc1nc(-c2ccc(C)cc2)oc1C`, the “activity change, negative = cytotoxicity” value is -11.9%.

Take `Cc1c(NC(=O)Cc2ccccc2)cccc1-c1nc2cccnc2s1`: the “activity change, negative = cytotoxicity” value is 2.04%.

As to `COc1ccc2oc(-c3cccc(NC(=O)CSc4ccc(Cl)cc4)c3)nc2c1`, the “activity change, negative = cytotoxicity” value was -26.4%.

`CCC1(C)CC(=O)c2c(ccc3oc(C(=O)Nc4ccc(C(C)=O)cc4)c(C)c23)O1` (centres undefined): the “activity change, negative = cytotoxicity” value is -21.6%.

Turning to `CCC(=O)Nc1ccc(C)cc1-c1nc2ccccc2n(Cc2ccccc2)c1=O`, the “activity change, negative = cytotoxicity” value is -3.5%.

For `COc1ccc(-c2cc3ccc(OCc4nn[nH]n4)cc3oc2=O)cc1`, the Potency is 12.6 µM (active).

Take `CN(CC(=O)Nc1cccc(C(F)(F)F)c1)S(=O)(=O)c1cccs1`: the “activity change, negative = cytotoxicity” value is -3.2%.

Consider `CN(C(=O)CSc1nc2ccccc2n1Cc1ccccc1C#N)c1ccccc1`, for which the “activity change, negative = cytotoxicity” value is 2.24%.

For `Cc1cc(C)cc(NC(=O)Cc2csc(C)n2)c1`, the “activity change, negative = cytotoxicity” value was -5.68%.

For the molecule `CCOC(=O)c1cc2c(=O)n3ccccc3nc2n(CCCOC)c1=NC(=O)C(C)Oc1ccccc1` (centres undefined), the “activity change, negative = cytotoxicity” value was 5.37%.

Regarding `COc1ccccc1C1C(C(=O)N2CCCCC2)=C(C)Nc2nc3ccccc3n21` (centres undefined), the “activity change, negative = cytotoxicity” value is 12.2%.

Regarding `COc1cccc(CNC(=O)c2ccc3c(c2)N(Cc2ccc(C(F)(F)F)cc2)C(=O)c2ccccc2S3)c1OC`, the “activity change, negative = cytotoxicity” value was 17.9%.

`CCOc1ccc(NC(=O)c2ncoc2-c2ccco2)cc1`: the Potency is 12.6 µM (active).

With `CN(C)c1ccc(NC(=O)CSc2nc(-c3ccco3)cc(C(F)(F)F)n2)cc1`, the “activity change, negative = cytotoxicity” value is 10.9%.

As for `Cc1ccc(-n2c(CNc3ccc(F)cc3)nnc2SCC(=O)N2CCOCC2)cc1`, the “activity change, negative = cytotoxicity” value is -5.26%.

In the case of `COc1ccc(OC)c2sc(N3CCN(C(=O)C4COc5ccccc5O4)CC3)nc12` (centres undefined), the “activity change, negative = cytotoxicity” value was -3.09%.

As to `O=C(CSc1nc2nccnc2c(=O)n1CCc1c[nH]c2ccccc12)Nc1ccccc1F`, the “activity change, negative = cytotoxicity” value is 34%.

For the molecule `CCCCn1c(=O)c2oc3ccccc3c2n(CC(=O)Nc2ccccc2OC)c1=O`, the “activity change, negative = cytotoxicity” value was -9.59%.

In the case of `COc1ccc(-n2ccnc(NCCc3ccc(Cl)cc3)c2=O)cc1OC`, the “activity change, negative = cytotoxicity” value is 0.865%.

Consider `Cc1ccc(NC(=S)NC(=O)/C=C/c2ccc(Cl)cc2)cc1`, for which the “activity change, negative = cytotoxicity” value is 0.296%.

With `CC1CCCN(Cc2c(O)ccc3c(=O)c(Oc4ccc(C(C)(C)C)cc4)c(C(F)(F)F)oc23)C1` (centres undefined), the “activity change, negative = cytotoxicity” value was -2.32%.

In the case of `O=C(Nc1ccccc1F)c1ccccc1-c1ccccc1`, the “activity change, negative = cytotoxicity” value was -0.487%.

For `Cc1ccc(-n2nnnc2CNC(=O)c2ccccc2C)cc1C`, the “activity change, negative = cytotoxicity” value was 9.36%.

For the molecule `Cc1c(NC(=O)C(C)(C)C)cccc1-c1nc2ccccc2s1`, the Potency was 10 µM (active).

On to `CCCC(=O)Nc1ccc2oc(-c3ccc(O)c(Br)c3)nc2c1`, for which the “activity change, negative = cytotoxicity” value is -17.9%.

Consider `N#CC1(NC(=O)COc2ccc3oc4ccccc4c3c2)CCCCC1`, for which the “activity change, negative = cytotoxicity” value was -4.07%.

Turning to `CCCOc1ccc(C2c3c(-c4ccccc4O)n[nH]c3C(=O)N2Cc2cccnc2)cc1` (centres undefined), the “activity change, negative = cytotoxicity” value was 38.5%.

In the case of `CCC(C)NC(=O)c1ccccc1NC(=O)c1ccccc1N(C)S(C)(=O)=O` (centres undefined), the “activity change, negative = cytotoxicity” value is 7.32%.

In the case of `CCOC(=O)c1c(C)[nH]c(C)c1S(=O)(=O)N1CCC(C(=O)Nc2ccc(C)c(Cl)c2)CC1`, the “activity change, negative = cytotoxicity” value was -10.5%.

As for `Cc1cccc(C)c1-n1ncc(C(=O)NCCCN2CCCCC2)c1C1CCN(C(=O)OC(C)(C)C)CC1`, the “activity change, negative = cytotoxicity” value is 7.41%.

With `O=S(=O)(c1ccc(Br)cc1)c1nnn2c1nc(N1CCOCC1)c1sccc12`, the “activity change, negative = cytotoxicity” value was 0.31%.

`Cc1ccc2[nH]c3c(=O)n(CC(=O)NC(C)C)ncc3c2c1`: the “activity change, negative = cytotoxicity” value is -1.55%.

Regarding `CCOC(=O)c1c(C)[nH]c(CCC(=O)NCCCN2CCN(c3cc(C)ccc3C)CC2)c1C`, the “activity change, negative = cytotoxicity” value is 9.67%.

For the molecule `COc1ccc(S(=O)(=O)c2c(Nc3cccc(Cl)c3)sc(C(=O)c3ccccc3)c2N)cc1`, the “activity change, negative = cytotoxicity” value is 5.07%.

Regarding `CCOC(=O)c1cccc(NS(=O)(=O)c2cn(C)c(C)n2)c1`, the “activity change, negative = cytotoxicity” value was -3.89%.

With `C/C=C/c1ccc(OCCOc2ccc(C=O)cc2OC)c(OC)c1`, the “activity change, negative = cytotoxicity” value is -1.57%.

On to `Cc1ccc(CCNC(=O)C2CCN(c3nnc(-n4cccc4CNc4ccc(C)cc4)s3)CC2)cc1`, for which the “activity change, negative = cytotoxicity” value is 21.3%.

Consider `Cc1cc(OCC(=O)Nc2ncn[nH]2)c(C)c(C)c1Br`, for which the “activity change, negative = cytotoxicity” value was 1.71%.

As for `COc1ccc2c(c1)Cc1sc(NC(=O)c3ccccc3Br)nc1-2`, the “activity change, negative = cytotoxicity” value is -29.5%.

For `CCc1nc2cccnc2n1-c1ccc(CC(=O)Nc2c(C)cccc2C)cc1`, the “activity change, negative = cytotoxicity” value was 6.52%.

For `CCOc1ccccc1NC(=O)C1CCCN(S(=O)(=O)c2cn(C)cn2)C1` (centres undefined), the “activity change, negative = cytotoxicity” value is -7.67%.

On to `CCn1c(SCC(=O)Nc2ccc(C)cc2)nc2nc3c(cc2c1=O)CCCC3`, for which the “activity change, negative = cytotoxicity” value was -14.2%.

Take `COc1cccc(CNC(=O)C(NS(=O)(=O)c2ccc3nc(C)sc3c2)C(C)C)c1` (centres undefined): the “activity change, negative = cytotoxicity” value is -7.22%.

`CCC(=O)NCc1cc(-c2nn(C)c(=O)c3ccccc23)ccc1OC`: the “activity change, negative = cytotoxicity” value is -3.54%.

As to `COc1ccc(-n2ccn(CC(=O)Nc3ccc(C)c(C)c3)c(=O)c2=O)cc1OC`, the “activity change, negative = cytotoxicity” value was 8.42%.

On to `CC1CCc2noc(NC(=O)c3ccc([N+](=O)[O-])cc3)c2C1` (centres undefined), for which the “activity change, negative = cytotoxicity” value is -0.123%.

`COc1ccc(-c2csc(-c3c(N)c(C(=O)c4ccc(OC)c(OC)c4)n4ccccc34)n2)cc1`: the “activity change, negative = cytotoxicity” value is 6.12%.

For the molecule `COc1cc(C(=O)Nc2ccc(OCc3cc(=O)n4cc(C)sc4n3)cc2)cc(OC)c1OC`, the “activity change, negative = cytotoxicity” value is -1%.

The values are drawn from PubChem BioAssay AID903 (National Center for Advancing Translational Sciences (NCATS), 2007).
